# Screening data deposited in PubChem by National Center for Advancing Translational Sciences (NCATS).
# Rows were chosen to be rich in hits. Some 21% of all compounds tested hit in one or more screens of this group.
# Cycloheximide cs = counter-screen hit for Shiga toxin inhibitors, cycloheximide. cell reporter, cycloheximide protein synthesis inhibition counterscreen. 12% of 300,000 active. max response, %; in the data active = max response mostly above about 13%, no sharp cut-off; inactive = mostly below about 14%; note: read at 38.3 µM for the half of the compounds with a filed dose; 0% is about no effect
# AMA1 RON2 block = disrupts binding of P. falciparum AMA1 to RON2; 0.2% of 360,000 active; AID 720542; AlphaScreen AMA1-biotinylated RON2 peptide binding; Potency, µM (doses to about 58.2 µM), for the others: at the top dose activity change, negative = inhibition, usual class: inhibitors;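 note: potency is the fitted concentration of half-maximal effect; 0% = vehicle wells and -100% = peptide control; nearly all actives have a fitted effect of over 45% in size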
#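 AMA1 (3D7) with his tag at 25 nM final met compounds first, then biotinylated RON2 peptide at 25 nM; detection used donor plus acceptor beads, 10 µg/mL apiece, read by AlphaScreen after 30 min at room temperature.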
# Pf growth 96h = P. falciparum growth inhibition at 96 hour, primary screen for plastid delayed-death inhibitors; P. falciparum luciferase reporter growth, 96 h; Potency, µM (doses to about 28.7 µM), without a hit: at the highest dose activity change, negative = inhibition, actives largely listed as inhibitors; 6.9% of 320,000 active; AID 504834; note: potency is the fitted concentration of half-maximal effect; % is set by controls: 0 for no effect and ±100 for the full control effect
#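 Two-generation exposure (96 h) targets delayed-death phenotype. Reporter parasites carrying integrated firefly luciferase, in red cells at 2% hematocrit and 0.05% parasitemia final, kept at 37 C, 5% CO2; luminescence loss indicates inhibition.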
# Shiga inhibitor = blocks Shiga toxin action in Vero cells; 9.2% of 290,000 active; Vero cells, Shiga toxin protein synthesis inhibition reporter; inhibition, % at 38.7 µM; in the data active = inhibition mostly above about 28%, no sharp cut-off; inactive = mostly below about 43%; note: 0% is about no effect
# HCV inhibitor = inhibitors of hepatitis C virus infection. Huh7.5.1 HCVcc-Cre infection, luciferase reporter, 44 h. Potency, µM (top dose mostly 41.8 µM), inactives show top-dose activity change, negative = inhibition, usual class: inhibitors. 3.4% of 340,000 active; note: potency is the fitted concentration of half-maximal effect; % is set by controls: 0 for no effect and ±100 for the full control effect
#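 Compounds are dispensed onto cells plated 4 h earlier at 1,000 per well, with HCVcc-Cre virus (about 0.5 moi) added next. Following 44 h of culture, luminescent signal is measured for 15 sec after 15 min with substrate at room temperature.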
# Pf growth 48h = inhibits P. falciparum growth in the first generation, 48 h; P. falciparum luciferase growth in erythrocytes, 48 h; Potency, µM (titrated, usually from 28.7 µM), inactives show at the highest dose activity change, negative = inhibition, actives largely listed as inhibitors; 5.9% of 310,000 active; note: potency is the fitted concentration of half-maximal effect; % is set by controls: 0 for no effect and ±100 for the full control effect
#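 Luciferase-expressing parasites in RBCs, 2% Hct / 0.1% parasitemia final; RPMI 1640 + 0.5% Albumax; 37 C, 5% CO2, one generation; luminescence read-out, lower signal = inhibition.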
# * marks the source's active call; other numbers are inactive results; i = inactive; ? = inconclusive; . = no result shown; + = active, no number; [ ] = another dose, or the depositor's remark. Unless noted, calls come from the whole dose curve; as a rule, active = well fitted curve in the direction sought with a large enough effect; inconclusive = small, poorly fitted or top-dose-only effect, or another doubt; inactive = no such curve, though single readings can be large; an effect the other way counts as inactive or inconclusive.
SMILES,Cycloheximide cs,AMA1 RON2 block,Pf growth 96h,Shiga inhibitor,HCV inhibitor,Pf growth 48h
CCCCCNC(=O)c1ccc2c(=O)n(CCCN3CCCC3=O)c(=S)[nH]c2c1,16,55%,10µM*,-2,?,5.9µM*
O=C(O)c1ccc(Cl)cc1NC(=O)C1CCN(S(=O)(=O)c2cccs2)CC1,.,-5%,.,.,.,.
CCC(=O)N1CCc2cc(S(=O)(=O)NCCC(=O)Nc3cc(C)cc(C)c3)ccc21,-3,-13%,41%,14,-6%,?
CCC(C)(C)NC(=O)C(c1cccn1C)N(C(=O)Cn1nnc2ccccc21)c1ccc(F)cc1 (centres undefined),-1,-2%,?,27,?,?
Cc1nc2ccc(C(=O)NCCCn3ccnc3)cn2c1N(C)C(=O)CCc1ccccc1,.,-13%,.,.,.,.
Cc1ccc(CSc2ccc(-c3cccs3)nn2)cc1,46*,3%,150%,47*,12%,149%
CC(CSc1nc2ccccc2s1)Cn1c(N2CCCC2)nc2c1c(=O)[nH]c(=O)n2C (centres undefined),-1,0%,10µM*,-5,?,12µM*
CCCn1c(=O)c(C(=O)N/N=C/c2ccc(F)cc2)c(O)c2ccccc21,-2,6%,33%,2,10%,-3%
Cc1ccc(S(=O)(=O)N2CCCCC2)cc1NC(=O)c1cc2ccccc2o1,.,11%,?,.,22µM*,?
COc1ccccc1N1CCN(C(=O)CSc2ccc3c(C)cc(C)nc3n2)CC1,6,-7%,48%,-12,?,10µM*
COc1ccc(C=CC(=O)c2ccc([N+](=O)[O-])cc2)cc1,.,-2%,.,.,-10%,.
COc1cc(C(=O)NCC2CCCO2)ccc1OCc1ccc(Cl)cc1Cl (centres undefined),.,1%,12µM*,.,?,12µM*
C1=Cc2ccccc2Nc2ccccc21,-3,-20%,11%,20,13%,-22%
CCOc1ccc(CCNC(=O)COC(=O)c2cccc(S(=O)(=O)N3CCCCC3)c2)cc1OCC,.,1%,-24%,.,-3%[8.37 µM],-10%
COc1ccc(Nc2cc(Nc3cc(OC)c(OC)c(OC)c3)ncn2)cc1,-2,2%,6%,-4,?,?
CSc1nc2ccc(NC(=O)CSc3nnc(N)s3)cc2s1,33*,0%,.,49,0%,69%
Cc1cc(C)c(OCCCCNCc2ccccc2)c(Cl)c1,-4,-25%,?,-6,11µM*,-14%
Cc1ccccc1NC(=O)/C(C#N)=C/c1ccc[nH]1,30*,-18%,12µM*,26,1%,1%
c1ccc(SCc2nc3ccccc3[nH]2)nc1,26*,-8%,.,60*,13%,44%
Cc1ccnc(NC(=O)c2cccs2)c1,38*,-6%,9%,57,4%,146%
Cn1c(=O)c2c(nc(CN3CCN(C(c4ccccc4)c4ccccc4)CC3)n2CC(N)=O)n(C)c1=O,-5,19%,?,41,20%,.
O=C(c1ccc(CSc2nc3ccncc3[nH]2)cc1)N1CCCCC1,1,-15%,12µM*,-4,1%[8.37 µM],33%
CCNc1ccccc(C(=O)/C=C/c2ccc3c(c2)OCO3)c1=O,24*,-29%,?,54,6%,.
COC1CCCN(C(=O)c2ccc3nc(Cc4cccc(Cl)c4)oc3c2)C1 (centres undefined),17,7%,?,49*,3%,40%
CCOc1cc(S(=O)(=O)NCc2ccncc2)ccc1Cl,-3,0%,15%,2,?,-41%[5.75 µM]
SMILES,Cycloheximide cs,AMA1 RON2 block,Pf growth 96h,Shiga inhibitor,HCV inhibitor,Pf growth 48h
COc1ccc(C)cc1NC(=O)NNC(=O)c1ccoc1C,+,9%,-55%,31*,18%,72%
Cc1[nH]n(-c2ccccc2)c(=O)c1/C=N/N1C(=O)c2cccc3cccc(c23)C1=O,-1,78%,23%,14,-25%,9%
CCOC(=O)c1ccc(NC(=O)c2nc[nH]c2C(=O)NC2CCN(C(=O)OC(C)(C)C)CC2)cc1,3,133%,?,17,25%,10µM*
Cc1ccc(N=c2c([N+](=O)[O-])nn(-c3ccccc3)n2O)c(C)c1,32*,?,.,98*,?,?
COc1ccccc1C1=NNC(=Nc2cccc(S(=O)(=O)N(C)C)c2)SC1,3,16%,?,-5,13µM*,1.9µM*
CC(Oc1cc(F)ccc1[N+](=O)[O-])C(=O)N(C)CC(=O)Nc1ccccc1C(F)(F)F (centres undefined),-1,-11%,-6%,-16,?,-5%
CCN(CC)c1ccc(/C=N\N2CCN(Cc3ccc(C)cc3)CC2)cc1,-2,8.9µM*,23%,10,-17%,14%
O=c1cc(O)c(Cl)c[nH]1,.,.,?,.,.,2%
O=C1CCOc2cc(OCc3ccccc3)ccc21,33*,1%,i,50*,13%,i
COc1ccc(C(=O)Nc2ccc(Cl)c(S(=O)(=O)Nc3ccccc3OC)c2)cc1,5,-7%,?,14,?,?
Cc1cc(Br)ccc1OCC(=O)N1CCCCCC1,25*,7%,27%,27,4%,.
O=C1CCCC2=C1C(c1ccccc1)CC(=O)N2c1ccc(F)cc1F (centres undefined),5,-4%,90%,-9,13%,?
COc1ccccc1NC(=O)NCC(=O)Nc1ccc(F)c(F)c1,9,-13%,13%[5.75 µM],15,-6%,-6%
COc1ccc(-c2cc(C(=O)OCC(=O)N(C)C)c3ccccc3n2)cc1,26*,-1%,0%,30,?,17%
O=S(=O)(c1ccc(Cl)nc1)N1CCN(c2ncccn2)CC1,1,4%,-10%,15,7%,-9%
Cc1ccc(CNC(=O)c2ccc(N3CCC4(CC3)CC(c3cccc(Br)c3)=NO4)c(NC(=O)c3ccc(Br)cc3)c2)cc1,.,-3%,.,.,2%,.
C/C(Cc1ccccc1)=N\NC(=O)CNC(=O)c1ccc(Cl)cc1Cl,15,49%,34%,25,19%,20%
Cc1cc(CN(C)C(=O)c2ccc3nc(Cc4ccccc4F)oc3c2)n[nH]1,-1,7%,-18%,7,-29%,-8%
CCOc1ccc(NC(=O)CCC(=O)NNC(=O)c2ccco2)cc1,-1,-1%,1%,2,9%,7%
Cc1c(NC(=O)c2cc(Br)ccc2Cl)cccc1-n1cnnn1,.,3%,.,.,-15%,.
Cc1cc(C)c(S(=O)(=O)N(C)CC(=O)NCCCn2ccnc2)c(C)c1,-3,-6%,-20%,22,16%,13%
